Test results published in PubChem BioAssay (EPA / NIEHS).
Results filed as inconclusive are left out. The source made the active and inactive calls. How the source made its calls: active means hit-call score of the fitted dose curve at least 0.9, where 1 is the maximum; inconclusive means response in the unintended direction; inactive means score below 0.9.

target: Glucocorticoid receptor (Homo sapiens) (UniProt P04150); assay: ATG_GR_TRANS: Attagene TRANS-FACTORIAL HepG2 Assay for human Glucocorticoid Receptor (GR) (AID 2282978); conditions: HepG2 Attagene TRANS GR reporter, mRNA transcription;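 further: activators score as hits since higher reporter transcript over DMSO is fitted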
Summary of the method: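 Multiplexed TRANS reporter system, HepG2; 24 h exposure; RNA → oligo(dT) RT → reporter-specific PCR → 6-FAM primer extension → HpaI cut → CE fluorescence. Gain-of-signal vs DMSO.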

Glucocorticoid receptor (Homo sapiens), sequence (P04150 whole entry, looked up): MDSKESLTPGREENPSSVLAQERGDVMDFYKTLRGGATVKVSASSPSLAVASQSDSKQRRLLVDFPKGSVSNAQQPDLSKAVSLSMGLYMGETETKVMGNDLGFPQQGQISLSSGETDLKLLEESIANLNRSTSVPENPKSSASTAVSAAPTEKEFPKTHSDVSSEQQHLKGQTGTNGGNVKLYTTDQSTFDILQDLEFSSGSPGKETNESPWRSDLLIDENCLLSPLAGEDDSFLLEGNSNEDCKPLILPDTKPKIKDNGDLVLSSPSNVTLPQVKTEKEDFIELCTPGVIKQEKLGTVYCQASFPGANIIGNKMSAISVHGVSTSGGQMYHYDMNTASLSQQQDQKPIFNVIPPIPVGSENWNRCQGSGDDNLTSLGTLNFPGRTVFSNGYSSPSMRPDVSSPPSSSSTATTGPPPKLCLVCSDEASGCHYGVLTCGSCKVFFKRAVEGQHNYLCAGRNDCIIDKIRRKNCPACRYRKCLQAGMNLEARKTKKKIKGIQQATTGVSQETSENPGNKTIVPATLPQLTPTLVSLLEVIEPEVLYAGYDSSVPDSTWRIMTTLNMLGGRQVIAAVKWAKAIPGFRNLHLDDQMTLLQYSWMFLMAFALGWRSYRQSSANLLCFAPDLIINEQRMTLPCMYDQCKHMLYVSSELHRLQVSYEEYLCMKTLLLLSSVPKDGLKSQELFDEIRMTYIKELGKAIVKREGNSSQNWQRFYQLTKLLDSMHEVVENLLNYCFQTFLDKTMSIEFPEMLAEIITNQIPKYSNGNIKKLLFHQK

Row | Structure (SMILES) | outcome
1 | CC(C)OC=O | inactive
2 | OCC(F)(F)C(F)(F)C(F)(F)CO | inactive
3 | CC(C)Nc1ccc(NC(C)C)c2c1C(=O)c1ccccc1C2=O | inactive
4 | COC(F)(C(F)F)C(F)(F)F (centres undefined) | inactive

target: Bile acid receptor (Homo sapiens) (UniProt Q96RI1); assay: ATG_FXR_TRANS: Attagene TRANS-FACTORIAL HepG2 Assay for Farnesoid X Receptor (FXR) (AID 2282979); conditions: HepG2 Attagene TRANS FXR-GAL4 reporter transcription;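 further: hits raise reporter mRNA above DMSO so AC50 marks FXR activation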
Summary of the method: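 Read-out: fluorescent reporter transcripts quantified by capillary electrophoresis after RT-PCR of total RNA. Source cells were HepG2 transiently carrying chimeric NR-GAL4 plus GAL4-UAS reporter units, dosed 24 h. Activity fitted upward relative to DMSO baseline.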

Bile acid receptor (Homo sapiens), sequence (Q96RI1 whole entry, looked up, the tested form may be a part): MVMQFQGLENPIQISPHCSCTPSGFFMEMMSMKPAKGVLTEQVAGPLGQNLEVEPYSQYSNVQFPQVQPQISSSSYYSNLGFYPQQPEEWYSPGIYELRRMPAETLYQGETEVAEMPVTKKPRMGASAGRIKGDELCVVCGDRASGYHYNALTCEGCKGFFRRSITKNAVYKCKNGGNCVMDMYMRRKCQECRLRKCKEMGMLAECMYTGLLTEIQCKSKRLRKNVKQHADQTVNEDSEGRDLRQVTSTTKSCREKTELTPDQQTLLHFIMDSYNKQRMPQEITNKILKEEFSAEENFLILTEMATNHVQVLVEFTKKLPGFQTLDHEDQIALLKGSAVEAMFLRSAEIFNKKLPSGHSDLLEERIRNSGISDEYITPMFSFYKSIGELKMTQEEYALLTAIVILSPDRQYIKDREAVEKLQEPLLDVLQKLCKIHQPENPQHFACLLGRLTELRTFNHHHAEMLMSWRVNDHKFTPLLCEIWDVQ

Row | Structure (SMILES) | outcome
5 | Brc1ccccn1 | inactive
6 | O=C1OC(=O)c2ccc3c4c(ccc1c24)C(=O)OC3=O | inactive
7 | NCC(F)(F)C(F)(F)C(F)(F)C(F)(F)C(F)(F)C(F)(F)F | inactive
8 | CC(C)(C)C(=O)C1C(=O)c2ccccc2C1=O | inactive
9 | O=C1c2c(O)ccc(Nc3ccc(CCO)cc3)c2C(=O)c2c([N+](=O)[O-])ccc(O)c21 | inactive
10 | O=S(=O)(Cl)C(F)(F)C(F)(F)C(F)(F)C(F)(F)C(F)(F)C(F)(F)C(F)(F)C(F)(F)F | inactive
11 | CC1=CCC(=O)O1 | inactive
12 | CC(O)C#CC(C)O (centres undefined) | inactive
13 | CCn1c2ccccc2c2ccccc21 | inactive
14 | CCN(CCO)S(=O)(=O)C(F)(F)C(F)(F)C(F)(F)C(F)(F)C(F)(F)C(F)(F)C(F)(F)C(F)(F)F | inactive
15 | NC(=O)C(F)(F)C(F)(F)C(F)(F)C(F)F | inactive
16 | CC1=CC2C3C=CC(C3)C2C1C (centres undefined) | inactive
17 | O=C(O)C(F)(F)OC(F)(F)C(F)(F)OC(F)(F)C(F)(F)OC(F)(F)F | inactive
18 | O=C(Cl)C(F)(F)C(F)(F)C(F)(F)C(F)(F)C(F)(F)C(F)(F)C(F)(F)F | inactive
19 | O=C(F)C1(F)C(F)(F)C(F)(F)C(F)(F)C(F)(F)C1(F)F | inactive
20 | CCN(CC)c1ccc(C=O)cc1 | inactive
21 | C#CC(O)CCC (centres undefined) | inactive
22 | O=C(O)C(F)(F)C(F)(F)C(F)(F)C(=O)O | inactive
23 | CN(N=O)C(=O)N[C@@H]1[C@@H](O)[C@H](O)[C@@H](CO)O[C@@H]1O | inactive
24 | OCCCCC(F)(F)C(F)(F)C(F)(F)C(F)(F)F | inactive
25 | N#CCCOCCC#N | inactive
26 | O=C(c1ccccc1)c1ccc(Cl)cc1 | inactive
27 | Nc1cccnc1N | inactive
28 | N#Cc1ccccc1O | inactive

target: Oxysterols receptor LXR-alpha (Homo sapiens) (UniProt Q13133); assay: ATG_LXRa_TRANS: Attagene TRANS-FACTORIAL HepG2 Assay for human Liver X Receptor alpha (LXRa) (AID 2282980); conditions: HepG2 Attagene TRANS reporter, LXRa transactivation
Summary of the method: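 Read-out: reporter transcript levels by RT-PCR plus capillary electrophoresis, fluorescence intensity. Transiently transfected HepG2, exogenous NR-GAL4 chimera, GAL4-UAS reporters; 24 h compound exposure. Activity = increase over DMSO negative control.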

Oxysterols receptor LXR-alpha (Homo sapiens), sequence (Q13133 whole entry, looked up, the tested form may be a part): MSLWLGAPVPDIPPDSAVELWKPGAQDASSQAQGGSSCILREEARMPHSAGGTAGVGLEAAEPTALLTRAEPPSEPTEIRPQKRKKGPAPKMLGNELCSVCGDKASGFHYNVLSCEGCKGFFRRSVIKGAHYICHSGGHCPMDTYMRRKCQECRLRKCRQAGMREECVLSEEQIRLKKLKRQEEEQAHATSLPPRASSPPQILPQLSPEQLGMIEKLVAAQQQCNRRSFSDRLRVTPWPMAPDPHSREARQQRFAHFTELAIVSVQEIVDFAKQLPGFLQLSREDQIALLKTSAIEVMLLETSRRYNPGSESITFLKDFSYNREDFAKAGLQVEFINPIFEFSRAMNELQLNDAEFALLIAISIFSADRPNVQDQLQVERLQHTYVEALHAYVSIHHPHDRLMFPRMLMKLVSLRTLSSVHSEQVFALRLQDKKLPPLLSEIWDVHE

Row | Structure (SMILES) | outcome
29 | O=C1OC(=O)c2ccc3c4c(ccc1c24)C(=O)OC3=O | inactive
30 | CC(C)(C)C(=O)C1C(=O)c2ccccc2C1=O | inactive
31 | O=C1c2c(O)ccc(Nc3ccc(CCO)cc3)c2C(=O)c2c([N+](=O)[O-])ccc(O)c21 | inactive
32 | O=S(=O)(Cl)C(F)(F)C(F)(F)C(F)(F)C(F)(F)C(F)(F)C(F)(F)C(F)(F)C(F)(F)F | inactive
33 | CC1=CCC(=O)O1 | inactive
34 | CC(O)C#CC(C)O (centres undefined) | inactive
35 | CCN(CCO)S(=O)(=O)C(F)(F)C(F)(F)C(F)(F)C(F)(F)C(F)(F)C(F)(F)C(F)(F)C(F)(F)F | inactive
36 | CC1=CC2C3C=CC(C3)C2C1C (centres undefined) | inactive
37 | O=C=NCc1cccc(CN=C=O)c1 | inactive
38 | O=C(O)C(F)(F)OC(F)(F)C(F)(F)OC(F)(F)C(F)(F)OC(F)(F)F | inactive
39 | O=C(Cl)C(F)(F)C(F)(F)C(F)(F)C(F)(F)C(F)(F)C(F)(F)C(F)(F)F | inactive
40 | O=C(F)C1(F)C(F)(F)C(F)(F)C(F)(F)C(F)(F)C1(F)F | inactive
41 | COCCC(=O)OC | inactive
42 | C#CC(O)CCC (centres undefined) | inactive
43 | N#CCCOCCC#N | inactive
44 | N#Cc1ccccc1O | inactive

target: Oxysterols receptor LXR-beta (Homo sapiens) (UniProt P55055); assay: ATG_LXRb_TRANS: Attagene TRANS-FACTORIAL HepG2 Assay for human Liver X Receptor beta (LXRb) (AID 2282981); conditions: HepG2 Attagene TRANS GAL4-LXRb reporter, mRNA
Summary of the method: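 Transient transfection HepG2 (multiplexed RTUs, GAL4-UAS); NR-Gal4 chimera; 24 h exposure; RNA → RT-PCR → 6-FAM primer extension → HpaI → CE; increase vs DMSO.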

Oxysterols receptor LXR-beta (Homo sapiens), sequence (P55055 whole entry, looked up, the tested form may be a part): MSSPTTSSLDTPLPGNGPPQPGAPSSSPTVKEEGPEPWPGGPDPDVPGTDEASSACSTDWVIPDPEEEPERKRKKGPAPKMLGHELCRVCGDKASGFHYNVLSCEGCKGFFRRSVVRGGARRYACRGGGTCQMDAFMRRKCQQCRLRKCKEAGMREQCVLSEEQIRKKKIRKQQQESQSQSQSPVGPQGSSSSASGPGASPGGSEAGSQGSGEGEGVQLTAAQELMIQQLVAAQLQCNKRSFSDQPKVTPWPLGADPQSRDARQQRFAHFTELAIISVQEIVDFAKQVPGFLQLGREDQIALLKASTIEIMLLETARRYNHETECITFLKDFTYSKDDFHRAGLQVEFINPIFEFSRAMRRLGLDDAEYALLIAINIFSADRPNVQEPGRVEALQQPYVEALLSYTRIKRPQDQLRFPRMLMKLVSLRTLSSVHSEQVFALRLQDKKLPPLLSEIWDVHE

Row | Structure (SMILES) | outcome
45 | Brc1ccccn1 | inactive
46 | CC(C)(C)C(=O)C1C(=O)c2ccccc2C1=O | inactive
47 | O=C1c2c(O)ccc(Nc3ccc(CCO)cc3)c2C(=O)c2c([N+](=O)[O-])ccc(O)c21 | inactive
48 | CC1=CCC(=O)O1 | inactive
49 | CCN(CCO)S(=O)(=O)C(F)(F)C(F)(F)C(F)(F)C(F)(F)C(F)(F)C(F)(F)C(F)(F)C(F)(F)F | inactive
50 | O=C=Nc1cccc2c(N=C=O)cccc12 | inactive
51 | O=C=NCc1cccc(CN=C=O)c1 | inactive
52 | O=C(Cl)C(F)(F)C(F)(F)C(F)(F)C(F)(F)C(F)(F)C(F)(F)C(F)(F)F | inactive
53 | O=C(F)C1(F)C(F)(F)C(F)(F)C(F)(F)C(F)(F)C1(F)F | inactive
54 | CCN(CC)c1ccc(C=O)cc1 | inactive
55 | C#CC(O)CCC (centres undefined) | inactive
56 | O=C(O)C(F)(F)C(F)(F)C(F)(F)C(=O)O | inactive
57 | CC(C)(C)c1cc(CCC(=O)OCC(COC(=O)CCc2cc(C(C)(C)C)c(O)c(C(C)(C)C)c2)(COC(=O)CCc2cc(C(C)(C)C)c(O)c(C(C)(C)C)c2)COC(=O)CCc2cc(C(C)(C)C)c(O)c(C(C)(C)C)c2)cc(C(C)(C)C)c1O | inactive
58 | N#CCCOCCC#N | inactive

target: Hepatocyte nuclear factor 4-alpha (Homo sapiens) (UniProt P41235); assay: ATG_HNF4a_TRANS: Attagene TRANS-FACTORIAL HepG2 Assay for human Hepatocyte Nuclear Factor 4 alpha (HNF4a) (AID 2282982); conditions: HepG2 HNF4a transactivation reporter, mRNA readout
Summary of the method: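 Readout is fluorescent reporter-transcript fragments resolved by capillary electrophoresis after RT-PCR from HepG2 cells dosed for 24 h. Cells carried transfected GAL4-UAS reporter constructs measuring exogenous NR-GAL4 chimera activity; DMSO served as baseline.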

Hepatocyte nuclear factor 4-alpha (Homo sapiens), sequence (P41235 whole entry, looked up, the tested form may be a part): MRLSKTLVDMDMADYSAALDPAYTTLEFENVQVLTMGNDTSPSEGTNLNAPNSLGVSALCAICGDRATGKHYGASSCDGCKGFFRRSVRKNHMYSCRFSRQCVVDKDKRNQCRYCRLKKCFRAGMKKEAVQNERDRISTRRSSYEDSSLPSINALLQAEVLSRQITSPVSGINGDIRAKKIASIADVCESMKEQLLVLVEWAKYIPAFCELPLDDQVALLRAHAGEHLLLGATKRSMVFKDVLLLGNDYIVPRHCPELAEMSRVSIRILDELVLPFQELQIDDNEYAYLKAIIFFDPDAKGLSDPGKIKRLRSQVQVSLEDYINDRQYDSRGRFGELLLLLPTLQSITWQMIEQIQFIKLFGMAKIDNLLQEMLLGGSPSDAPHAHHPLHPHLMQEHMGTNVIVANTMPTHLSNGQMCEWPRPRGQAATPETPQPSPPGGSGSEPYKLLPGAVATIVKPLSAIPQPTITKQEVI

Row | Structure (SMILES) | outcome | AC50
59 | Brc1ccccn1 | inactive | 
60 | O=C1OC(=O)c2ccc3c4c(ccc1c24)C(=O)OC3=O | inactive | 
61 | CC(C)(C)C(=O)C1C(=O)c2ccccc2C1=O | inactive | 
62 | O=C1c2c(O)ccc(Nc3ccc(CCO)cc3)c2C(=O)c2c([N+](=O)[O-])ccc(O)c21 | inactive | 
63 | CC1=CCC(=O)O1 | inactive | 
64 | CC(O)C#CC(C)O (centres undefined) |  | 151 µM (active)
65 | NC(=O)C(F)(F)C(F)(F)C(F)(F)C(F)(F)C(N)=O | inactive | 
66 | CC(C)OC(=O)COc1ccc(Cl)cc1Cl | inactive | 
67 | CCn1c2ccccc2c2ccccc21 | inactive | 
68 | O=C1C=CC(=O)N1c1ccccc1 | inactive | 
69 | O=C=NCc1cccc(CN=C=O)c1 | inactive | 
70 | NC(O)(C(F)(F)F)C(F)(F)F | inactive | 
71 | CCN(CC)c1ccc(C=O)cc1 | inactive | 
72 | CCCCOC(=O)[C@H](C)O | inactive | 
73 | COCCC(=O)OC | inactive | 
74 | Cc1ccc(S(=O)(=O)C(I)I)cc1 | inactive | 
75 | O=C(O)C(F)(F)C(F)(F)C(F)(F)C(=O)O | inactive | 
76 | CC(C)(C)c1cc(CCC(=O)OCC(COC(=O)CCc2cc(C(C)(C)C)c(O)c(C(C)(C)C)c2)(COC(=O)CCc2cc(C(C)(C)C)c(O)c(C(C)(C)C)c2)COC(=O)CCc2cc(C(C)(C)C)c(O)c(C(C)(C)C)c2)cc(C(C)(C)C)c1O | inactive | 
77 | CN(N=O)C(=O)N[C@@H]1[C@@H](O)[C@H](O)[C@@H](CO)O[C@@H]1O | inactive | 
78 | OCCCCC(F)(F)C(F)(F)C(F)(F)C(F)(F)F | inactive | 
79 | N#CCCOCCC#N | inactive | 
